MITF inh – MITF inhibitors, primary screen, biochemical, AlphaScreen, human; AID 1259374, 2018; inhibition, % at 2.6 µM; Microphthalmia-associated transcription factor (Homo sapiens), O75030; hit rate 0.91% among 650,000; AlphaScreen MITF homodimerization, bead proximity signal; in the data active means inhibition above about 50%
FBW7 activator – FBW7 E3 ligase activators, primary screen, biochemical, AlphaScreen, human. F-box/WD repeat-containing protein 7 (Homo sapiens), Q969H0. AlphaScreen FBW7–phospho-cyclin E peptide binding, activator screen. normalized activity (activation), % at 26.1 µM. hit rate 0.13% among 650,000. AID 1259310, 2017; in the data active means normalized activity above about 1.9%;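 further: purified mutant Fbw7 with reduced substrate affinity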
TEAD-YAP block – TEAD-YAP interaction inhibition, primary screen, TEAD-YAP interaction inhibitor project, luminescence, HEK-TIYL cells; hit rate 1.4% among 640,000; inhibition, % at 9.12 µM; TEAD-Gal4/YAP UAS-luciferase luminescence; AID 1259422, 2018; in the data active means inhibition above about 32%
GPR151 activ – activators of human GPR151, primary screen, cell-based, PathHunter beta-arrestin, luminescence; AID 1508602, 2020; activation, % at 11.2 µM; hit rate 1% among 650,000; PathHunter beta-arrestin GPR151 cells; G-protein coupled receptor 151 (Homo sapiens), Q8TDV0; in the data active means activation above about 4.9%
GPR151 conf act – GPR151 activators, triplicate retest, confirmation, cell-based, PathHunter beta-arrestin, luminescence; shares compounds with GPR151 activ; 6,700 tested, under 10 active; activation, % at 11.2 µM; GPR151 PathHunter beta-arrestin cells, 90 min; % of EA-reagent control over plate median; AID 1508609, 2020;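 active means mean percent activation across replicates above the confirmation screen cutoff of 4.91%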
GPR119 counter – GPR119 activators in beta-arrestin cells, counter-screen for GPR151 activator project, cell-based, PathHunter beta-arrestin, luminescence, triplicate | shares compounds with GPR151 activ | 90 min; 0 = compound-well median, 100 = enzyme-acceptor control | activation, % at 11.2 µM | hit rate 0.3% among 6,700;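 active means mean percent activation in the counterscreen above 29.09%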;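 further: counterscreen on off-target GPR119 to flag nonselective hits from the GPR151 activator screen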
Target sequence (Q8TDV5 whole entry, looked up): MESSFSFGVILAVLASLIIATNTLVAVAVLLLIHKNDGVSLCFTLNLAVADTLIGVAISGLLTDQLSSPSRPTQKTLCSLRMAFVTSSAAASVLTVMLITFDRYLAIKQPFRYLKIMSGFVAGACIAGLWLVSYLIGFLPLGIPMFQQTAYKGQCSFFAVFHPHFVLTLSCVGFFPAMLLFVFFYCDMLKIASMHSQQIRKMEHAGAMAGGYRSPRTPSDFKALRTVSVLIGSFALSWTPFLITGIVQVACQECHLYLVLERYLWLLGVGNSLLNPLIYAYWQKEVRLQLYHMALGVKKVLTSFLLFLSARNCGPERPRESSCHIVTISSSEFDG
A number is an active result; i = inactive; nt = no result given; ! = not active in a repeat. A selection: hits, their analogues and other compounds. The true share with any hit is near 3.5%.

SMILES | MITF inh | FBW7 activator | TEAD-YAP block | GPR151 activ | GPR151 conf act | GPR119 counter
COc1ccc(NC(=O)C2CCCO2)c(C)c1 (stereo not drawn) | i | i | i | i | nt | nt
COc1ccc(C(=O)Oc2ccc(C=C3C(=O)NC(=O)NC3=O)cc2OC)cc1 | i | i | i | i | nt | nt
CC(C)(C)OC(=O)N1CCC[C@@H]([C@@H](O)c2ccc(F)cc2)C1 | i | i | i | i | nt | nt
Cc1csc(Nc2ccccc2)[n+]1CC(O)c1ccc([N+](=O)[O-])cc1 (stereo not drawn) | i | i | i | 6.3 | i | i
CC(=O)Nc1ccc(Nc2cc(C)nc(N3CCN(c4ccccn4)CC3)n2)cc1 | i | i | i | i | nt | nt
CCN1CCN(C(=O)c2ccc(Cn3c(=S)[nH]c4ccc(Br)cc4c3=O)cc2)CC1 | i | i | i | i | nt | nt
COc1cc(NC(=O)c2ccc(-c3ccc(C(=O)NC4CC4)cc3)s2)cc(OC)c1OC | i | i | 43 | 5.3 | i | i
CN(C)c1ccc(CNS(=O)(=O)c2cc(Br)cnc2N)cc1 | i | i | i | i | nt | nt
OCCNc1nc(NCc2cccnc2)nc2c1ncn2C1CCCCC1 | i | i | i | i | nt | nt
Fc1ccccc1N1CCN(c2ncnc3sc4c(c23)CCCC4)CC1 | i | i | i | i | nt | nt
O=C(c1cnccn1)N1CCCC1c1nc2ccccc2[nH]1 (stereo not drawn) | i | i | i | i | nt | nt
COc1ccc(Cl)cc1C(=O)n1nc(C)cc1C | i | i | i | 9.6 | i | i
COc1cccc(CNCc2ccccc2)c1 | i | i | i | i | nt | nt
C[C@H]1C[C@@H]2[C@H]([C@@H](O)C[C@@]3(C)[C@H]2CC[C@]3(O)C(=O)CO)[C@@]2(C)C=CC(=O)C=C12 | i | i | nt | 6.9! | i | i
COCC(=O)NNC(=O)C(C)Oc1ccc(Cl)cc1Cl (stereo not drawn) | i | i | i | 5.0 | i | i
CCCC12CN3CC(C)(CN(C1)C3c1ccccc1C)C2=O (stereo not drawn) | i | i | i | i | nt | nt
CS(=O)(=O)N(CC(=O)Nc1cccc(F)c1)c1ccccc1Cl | i | i | i | 5.0 | i | i
COc1ccc(NC(=O)COc2ccc(/C=N/n3c(C)nnc3C)cc2OC)cc1 | i | i | i | i | nt | nt
CCOC(=O)CN1C(=O)COc2ccc(Cl)cc21 | i | i | i | 5.6 | i | i
CCC(C(=O)N1CCCCC1)n1ncn2c(cc3occc32)c1=O (stereo not drawn) | i | i | i | 5.7 | i | i
Cc1ccc2nc(-c3ccc(N=c4oc5ccccc5cc4C(N)=O)cc3)sc2c1 | i | i | i | i | nt | nt
CCOC(=O)C1=C(O)/C(=C\c2ccc(F)cc2)N=C1C | i | i | i | i | nt | nt
CC(=O)Nc1ccc(/C(C)=N/NC(=O)CC2(O)CCCCC2)cc1 | i | i | i | i | nt | nt
CNC(=O)Cn1c(=O)n(-c2ccc(C)cc2)c(=O)c2oc3ccccc3c21 | i | i | i | i | nt | nt
CNC(=O)c1ccc(OC)c(S(=O)(=O)N2CCC(C)CC2)c1 | i | i | i | 5.4 | i | i
SMILES | MITF inh | FBW7 activator | TEAD-YAP block | GPR151 activ | GPR151 conf act | GPR119 counter
Cc1ccc(NC(=O)Cn2cnc3sc(C(=O)Nc4ccccc4)c(C)c3c2=O)cc1 | i | i | i | 8.9 | i | i
CCOC(=O)c1sc2nc(SCC(=O)C(C)(C)C)n(Cc3cccc(Br)c3)c(=O)c2c1C | i | i | i | i | nt | nt
Cc1ccc(Cn2nnc3c(SCC(=O)NCc4ccc(F)cc4)ncnc32)cc1 | i | i | i | i | nt | nt
CN(Cc1ccn[nH]1)C(=O)c1cccc(OC2CCN(C(=O)C3CC3)CC2)c1 | i | i | i | 4.9 | i | i
Cc1ccccc1Cc1c(C)nc2c(C(=O)N3CCN(c4cc(Cl)ccc4C)CC3)cnn2c1C | i | i | i | i | nt | nt
O=C(NCCc1cccc(Cl)c1)c1cc(Cl)ccc1[N+](=O)[O-] | i | i | i | i | nt | nt
Cn1c(=O)c2cc(N3CCOCC3)nnc2n(C)c1=O | i | i | i | i | nt | nt
COc1cccc(Nc2nnc(-c3cc4ccc(O)cc4oc3=O)s2)c1 | i | i | i | 5.8 | i | i
CCOC(=O)C1=C(C)N=c2s/c(=C/c3cc4c(cc3Br)OCO4)c(=O)n2C1c1cc(OC)ccc1OC (stereo not drawn) | i | i | i | i | nt | nt
CCOC(=O)c1c(N)sc(C(=O)Nc2ccccc2C(F)(F)F)c1C | i | i | i | i | nt | nt
CC(C)c1ccc(C2SCC(=O)N2c2ccc(O)cc2)cc1 (stereo not drawn) | i | i | i | i | nt | nt
CC(=O)Nc1c(C(=O)c2ccc(Oc3ccccc3)cc2)oc2ccccc12 | i | i | i | 7.4 | i | i
CCCCCCOC(=O)Nc1nnc(CCC)s1 | i | i | i | 11.6 | i | i
COc1cccc(C2=CC(c3ccccc3F)n3c(nc4ccccc43)N2)c1 (stereo not drawn) | i | i | i | i | nt | nt
O=C(NCc1ccccc1)c1ccccc1NS(=O)(=O)c1cccc([N+](=O)[O-])c1 | i | i | i | 4.9 | i | i
CC(Oc1ccc2c(c1)OCO2)C(=O)NNC(=O)Nc1cccc(C(F)(F)F)c1 (stereo not drawn) | i | i | i | i | nt | nt
CS(=O)(=O)N1CCN(C(=O)c2ccncc2)CC1 | i | i | i | 5.6 | i | i
COCCCNC(=O)CCCc1ccc(OC)c(C)c1 | i | i | i | 12.6 | i | i
COc1ccc(-c2nnc3n2N=C(c2ccccc2)CS3)cc1 | i | i | i | i | nt | nt
O=C(CCc1nnc(-c2ccsc2)o1)N1CCc2sccc2C1 | i | i | i | 5.4 | i | i
Cc1ccc(C2(C(=O)N3CCC4(CC3)NC(=O)c3ccccc3O4)CC2)cc1 | i | i | i | 5.6 | i | i
O=C(NNC(=O)c1ccccc1F)c1ccc(Cl)nc1 | i | i | i | 4.9 | i | i
CCC(Sc1nc2ccccc2c(=O)n1CCc1ccc(OC)c(OC)c1)C(=O)N(CC)CC (stereo not drawn) | i | i | i | 6.0 | i | i
O=C(NCc1ccccc1)c1cc2cc([N+](=O)[O-])ccc2oc1=O | i | i | i | 13 | i | i
COc1ccc2nc3sc(C(=O)N4CCN(c5ccccc5OC)CC4)c(N)c3cc2c1 | i | i | i | i | nt | nt
CCC(C)n1c(SCc2ccccc2F)nc2ccsc2c1=O (stereo not drawn) | i | i | i | i | nt | nt
CCOC(=O)c1ccc(OCC2c3cc(OC)c(OC)cc3CCN2C(=O)c2ccc(OCC)c(OCC)c2)cc1 (stereo not drawn) | i | i | i | i | nt | nt
Cc1cccc(OCC(=O)Nc2ccc(S(=O)(=O)Nc3nc(C)cc(C)n3)cc2)c1 | i | i | i | i | nt | nt
CC(C)(C)CC(=O)Nc1ccccc1[N+](=O)[O-] | i | i | i | 7.0 | i | i
Cc1ccc(C)c(CN2CCc3nnc(CCNC(=O)COc4ccccc4)n3CC2)c1 | i | i | i | 8.8 | i | i
